Measured values: PubChem BioAssay AID1159580 (chemical genetic matrix, 2015)
The whole screen tested about 5,500 compounds, of which about 2,000 (36%) were called active. Roughly 18% stayed inconclusive and do not appear here. Cut-off read from the data, not from the text of the source: active = normalized growth mostly below about 0.91 (no sharp cut-off); inconclusive = no clear call, values can overlap the other calls; inactive = mostly above about 0.92. The list shows a part of the results.

Assay: chemical genetic growth profiling, strain panel (AID 1159580);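 note: tested at 20 µM; growth read once vehicle control cultures reached saturation at 30 °C; 1 = growth at the plate median or of vehicle wells; lower values mean less growth of the strain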
Details: S. cerevisiae deletion strains, growth OD

Measured: normalized growth

COc1cccc(-c2cc(=O)c3ccc(OC)cc3o2)c1
active: locus YBR009C, strain hhf1, active compounds read low 0.891 | locus YBR023C, strain chs3, active compounds read low 0.897 | locus YDR392W, strain spt3, active compounds read low 0.623 | locus YER110C, active compounds read low 1.16 [resistant] | locus YER155C, strain BEM2 (second series), active compounds read low 0.699 | locus YGL240W, strain doc1, active compounds read low 0.837 | locus YGL253W, strain hxk2, active compounds read low 0.903 | locus YGR229C, strain SMI1, active compounds read low 0.722 | locus YHR030C, strain SLT2, active compounds read low 0.82 | locus YHR079C, strain IRE1 (second series), active compounds read low 1.08 [resistant] | locus YHR094C, strain hxt1, active compounds read low 1.15 [resistant] | locus YHR142W, strain chs7, active compounds read low 0.793 | locus YIR030C, strain dcg1, active compounds read low 1.14 [resistant] | locus YJL095W, strain BCK1 (second series), active compounds read low 0.916 | locus YJL095W, strain BCK1, active compounds read low 0.656 | locus YKL009W, strain mrt4, active compounds read low 0.828 | locus YKL068W, active compounds read low 0.931 | locus YKL085W, strain MDH1 (second series), active compounds read low 0.845 | locus YKL085W, strain MDH1, active compounds read low 0.845 | locus YKR026C, strain gcn3, active compounds read low 0.91 | locus YLR320W, strain mms22, active compounds read low 0.824 | locus YML124C, strain tub3, active compounds read low 1.13 [resistant] | locus YMR078C, strain ctf18, active compounds read low 1.1 [resistant] | locus YMR205C, strain PFK2, active compounds read low 0.871 | locus YNL071W, strain lat1, active compounds read low 0.813 | locus YNL307C, strain MCK1, active compounds read low 0.842 | locus YNR052C, strain pop2, active compounds read low 1.14 [resistant] | locus YOL147C, strain pex11, active compounds read low 1.08 [resistant] | locus YOR136W, strain idh2, active compounds read low 1.18 [resistant] | locus YOR144C, strain elg1, active compounds read low 1.18 [resistant] | locus YOR270C, strain vph1, active compounds read low 0.71 | locus YOR290C, strain snf2, active compounds read low 0.84 | locus YOR316C, strain cot1, active compounds read low 1.1 [resistant] | locus YPL106C, strain sse1, active compounds read low 0.84
inactive: locus YAL013W, strain DEP1, active compounds read low 0.93 | locus YAL021C, strain ccr4, active compounds read low 0.964 | locus YAL026C, strain drs2, active compounds read low 0.936 | locus YAL030W, strain snc1, active compounds read low 0.943 | locus YBL061C, strain skt5, active compounds read low 0.929 | locus YBR021W, strain FUR4, active compounds read low 0.942 | locus YBR171W, strain sec66, active compounds read low 0.916 | locus YBR229C, strain ROT2, active compounds read low 0.959 | locus YBR231C, strain swc5, active compounds read low 0.922 | locus YBR279W, strain paf1, active compounds read low 0.944 | locus YCL011C, strain gbp2, active compounds read low 0.938 | locus YCL016C, strain dcc1, active compounds read low 0.96 | locus YCL061C, strain MRC1, active compounds read low 0.944 | locus YCL069W, strain vba3, active compounds read low 0.947 | locus YCR088W, strain abp1, active compounds read low 0.938 | locus YDL005C, strain med2, active compounds read low 0.973 | locus YDL035C, strain GPR1, active compounds read low 0.922 | locus YDL040C, strain nat1, active compounds read low 0.948 | locus YDL074C, strain BRE1, active compounds read low 0.837 | locus YDL101C, strain DUN1, active compounds read low 0.954 | locus YDL134C, strain PPH21, active compounds read low 0.978 | locus YDL185W, strain tfp1, active compounds read low 0.978 | locus YDL192W, strain arf1, active compounds read low 1.04 | locus YDR001C, strain nth1, active compounds read low 0.935 | locus YDR069C, strain doa4, active compounds read low 0.96 | locus YDR101C, strain arx1, active compounds read low 1.04 | locus YDR137W, strain rgp1, active compounds read low 0.929 | locus YDR150W, strain NUM1, active compounds read low 0.951 | locus YDR159W, strain sac3, active compounds read low 0.921 | locus YDR162C, strain NBP2, active compounds read low 0.926 | locus YDR195W, strain ref2 1.05 | locus YDR297W, strain sur2, active compounds read low 0.955 | locus YDR318W, strain mcm21, active compounds read low 0.972 | locus YDR334W, strain swr1, active compounds read low 0.943 | locus YDR335W, strain msn5, active compounds read low 0.965 | locus YDR388W, active compounds read low 1.04 | locus YDR502C, strain sam2, active compounds read low 1.04 | locus YEL003W, strain gim4, active compounds read low 0.962 | locus YEL037C, strain rad23, active compounds read low 0.952 | locus YEL061C, strain CIN8 (second series), active compounds read low 0.958 | locus YEL061C, strain CIN8, active compounds read low 0.964 | locus YER015W, strain faa2, active compounds read low 0.953 | locus YER016W, strain bim1, active compounds read low 0.952 | locus YER111C, strain swi4, active compounds read low 0.957 | locus YER155C, strain BEM2, active compounds read low 1.06 | locus YER167W, strain BCK2, active compounds read low 0.907 | locus YFR010W, strain ubp6, active compounds read low 0.961 | locus YGL078C, strain dbp3, active compounds read low 1.05 | locus YGL086W, strain mad1, active compounds read low 0.934 | locus YGL167C, strain pmr1, active compounds read low 0.938 | locus YGL173C, strain kem1, active compounds read low 0.966 | locus YGL227W, strain vid30, active compounds read low 0.946 | locus YGL248W, strain PDE1, active compounds read low 0.946 | locus YGR078C, strain PAC10, active compounds read low 0.945 | locus YGR135W, strain pre9, active compounds read low 1.08 | locus YGR252W, strain gcn5, active compounds read low 0.884 | locus YHR013C, strain ard1, active compounds read low 0.852 | locus YHR027C, strain rpn1, active compounds read low 0.968 | locus YHR129C, strain ARP1, active compounds read low 1.03 | locus YHR200W, strain rpn10, active compounds read low 1.04 | locus YIL066C, strain RNR3, active compounds read low 0.961 | locus YIL073C, strain SPO22, active compounds read low 0.834 | locus YIL125W, strain kgd1, active compounds read low 0.964 | locus YJL092W, strain hpr5, active compounds read low 0.954 | locus YJL115W, strain asf1, active compounds read low 0.954 | locus YJL129C, strain trk1, active compounds read low 0.95 | locus YJL134W, strain LCB3, active compounds read low 0.965 | locus YJL154C, strain vps35, active compounds read low 0.959 | locus YJL164C, strain tpk1, active compounds read low 0.928 | locus YJL166W, strain qcr8, active compounds read low 0.905 | locus YJL168C, strain set2, active compounds read low 1.04 | locus YJL187C, strain SWE1 (second series), active compounds read low 0.942 | locus YJL187C, strain SWE1, active compounds read low 0.949 | locus YJR043C, strain POL32, active compounds read low 0.866 | locus YJR075W, strain HOC1, active compounds read low 0.994 | locus YKL160W, strain elf1, active compounds read low 0.933 | locus YKL190W, strain CNB1, active compounds read low 0.952 | locus YKR001C, strain vps1, active compounds read low 1.06 | locus YKR091W, strain srl3, active compounds read low 0.958 | locus YLL001W, strain dnm1, active compounds read low 0.922 | locus YLL026W, active compounds read low 0.94 | locus YLL041C, strain sdh2, active compounds read low 0.951 | locus YLR027C, strain aat2, active compounds read low 0.934 | locus YLR039C, strain RIC1, active compounds read low 0.983 | locus YLR058C, strain SHM2, active compounds read low 0.999 | locus YLR102C, strain apc9, active compounds read low 1.03 | locus YLR221C, strain rsa3, active compounds read low 0.91 | locus YLR258W, strain gsy2, active compounds read low 0.93 | locus YLR262C, strain YPT6 (second series), active compounds read low 0.916 | locus YLR262C, strain YPT6, active compounds read low 0.989 | locus YLR268W, strain sec22, active compounds read low 0.994 | locus YLR330W, strain CHS5, active compounds read low 1.02 | locus YLR342W, strain FKS1 (second series), active compounds read low 0.839 | locus YLR342W, strain FKS1, active compounds read low 0.951 | locus YLR357W, strain rsc2, active compounds read low 0.856 | locus YLR370C, strain arc18, active compounds read low 0.948 | locus YLR371W, strain rom2, active compounds read low 0.965 | locus YLR384C, strain iki3, active compounds read low 0.962 | locus YLR418C, strain cdc73, active compounds read low 0.948 | locus YML016C, strain PPZ1, active compounds read low 0.998 | locus YML032C, strain rad52, active compounds read low 0.954 | locus YML120C, strain ndi1, active compounds read low 0.92 | locus YMR058W, strain fet3, active compounds read low 0.938 | locus YMR125W, strain sto1, active compounds read low 0.941 | locus YMR129W, active compounds read low 0.971 | locus YMR223W, strain ubp8, active compounds read low 1 | locus YMR231W, strain pep5, active compounds read low 0.97 | locus YMR263W, strain SAP30, active compounds read low 0.896 | locus YMR307W, strain GAS1, active compounds read low 0.734 | locus YNL067W, strain RPL9B, active compounds read low 0.944 | locus YNL128W, strain TEP1, active compounds read low 1.02 | locus YNL153C, strain GIM3, active compounds read low 0.997 | locus YNL209W, strain ssb2, active compounds read low 0.977 | locus YNL233W, strain BNI4, active compounds read low 0.942 | locus YNL248C, strain rpa49, active compounds read low 0.927 | locus YNL250W, strain rad50, active compounds read low 0.969 | locus YNL271C, strain bni1, active compounds read low 0.938 | locus YNL298W, strain CLA4, active compounds read low 0.924 | locus YNL322C, strain KRE1 (second series), active compounds read low 0.959 | locus YNL322C, strain KRE1, active compounds read low 0.958 | locus YNR049C, strain mso1, active compounds read low 0.953 | locus YOL006C, strain TOP1, active compounds read low 0.659 | locus YOL012C, strain htz1 0.755 | locus YOR001W, strain rrp6, active compounds read low 0.94 | locus YOR061W, strain CKA2, active compounds read low 0.951 | locus YOR069W, strain VPS5, active compounds read low 0.958 | locus YOR070C, strain gyp1, active compounds read low 0.942 | locus YOR080W, strain dia2, active compounds read low 0.947 | locus YOR083W, strain WHI5, active compounds read low 0.91 | locus YOR106W, strain vam3, active compounds read low 0.922 | locus YOR184W, strain ser1, active compounds read low 0.959 | locus YOR265W, strain rbl2, active compounds read low 0.942 | locus YPL051W, strain arl3, active compounds read low 0.932 | locus YPL055C, strain LGE1, active compounds read low 0.873 | locus YPL078C, strain atp4, active compounds read low 0.91 | locus YPL240C, strain hsp82, active compounds read low 0.952 | locus YPL241C, strain CIN2, active compounds read low 0.966 | locus YPR119W, strain clb2, active compounds read low 1.03 | locus YPR141C, strain kar3, active compounds read low 1 | locus YPR163C, strain tif3, active compounds read low 1.03 | locus YPR167C, strain met16, active compounds read low 1.04 | strain wtn01, active compounds read low 1.05
